According to PubChem BioAssay (Tox21):
Inconclusive results are not listed. Entries that show only a call come without a potency. Some compounds were tested as several samples or in several runs, with calls that do not always agree. Active and inactive are the calls of the source. Calls follow the shape of the full dose curve.

Experiments:
[1] = target: Acetylcholinesterase (Homo sapiens) (UniProt P22303); test: Acetylcholinesterase (AChE) small molecule antagonists: colormetric cell-based qHTS assay (AID 1347395); also: nearly all actives have a fitted effect of over 30% in size
Outline: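 SH-SY5Y cells, plated overnight at 37 C, were exposed to compounds for 30 min at 37 C and 5% CO2. Acetylthiocholine plus DTNB was then added, and thiocholine from endogenous AChE was quantified colorimetrically after 90 min at 37 C.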

[2] = target: Acetylcholinesterase (Homo sapiens) (UniProt P22303); test: Acetylcholinesterase (AChE) small molecule antagonists: enzyme-based qHTS assay (AID 1347397); settings: Potency: AChE enzyme activity inhibition; outcome: AChE enzyme activity inhibition; also: nearly all actives have a fitted effect of over 55% in size; also: potency is read from the fitted curve at half-maximal effect
Outline: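 In this quantitative HTS, compounds from the Tox21 10K collection were preincubated 30 min at ambient temperature with recombinant human AChE dispensed at 50 mU/mL. Hydrolysis of acetylthiocholine was then followed for 10 min by DTNB colour development.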

[3] = target: Acetylcholinesterase (Homo sapiens) (UniProt P22303); test: Acetylcholinesterase (AChE) small molecule antagonists: fluorescence cell-based qHTS assay (AID 1347398); settings: Potency: AChE activity; outcome: AChE activity; also: nearly all actives have a fitted effect of over 50% in size; also: potency is read from the fitted curve at half-maximal effect
Outline: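 Cells (SH-SY5Y) attached overnight, were dosed with compound or DMSO vehicle for 30 min at 37 C, and then incubated 40 min at room temperature with acetylthiocholine and Thiolite Green; green fluorescence indexed AChE activity.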

[4] = target: Acetylcholinesterase (Homo sapiens) (UniProt P22303); test: Acetylcholinesterase (AChE) small molecule antagonists: enzyme-based qHTS assay with human liver microsomes (AID 1347399); settings: Potency: qHTS inhibition; outcome: qHTS inhibition; also: nearly all actives have a fitted effect of over 60% in size
Outline: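 Recombinant human AChE (50 mU/mL in the enzyme mix) and human liver microsomes (0.25 mg/mL final) were preincubated with compound and NADPH (0.25 mg/mL final) for 30 min at 37 C. Acetylthiocholine/DTNB was then added; thiocholine was read colorimetrically after 10 min at room temperature.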

Chain of Acetylcholinesterase (Homo sapiens) (P22303 whole entry, looked up): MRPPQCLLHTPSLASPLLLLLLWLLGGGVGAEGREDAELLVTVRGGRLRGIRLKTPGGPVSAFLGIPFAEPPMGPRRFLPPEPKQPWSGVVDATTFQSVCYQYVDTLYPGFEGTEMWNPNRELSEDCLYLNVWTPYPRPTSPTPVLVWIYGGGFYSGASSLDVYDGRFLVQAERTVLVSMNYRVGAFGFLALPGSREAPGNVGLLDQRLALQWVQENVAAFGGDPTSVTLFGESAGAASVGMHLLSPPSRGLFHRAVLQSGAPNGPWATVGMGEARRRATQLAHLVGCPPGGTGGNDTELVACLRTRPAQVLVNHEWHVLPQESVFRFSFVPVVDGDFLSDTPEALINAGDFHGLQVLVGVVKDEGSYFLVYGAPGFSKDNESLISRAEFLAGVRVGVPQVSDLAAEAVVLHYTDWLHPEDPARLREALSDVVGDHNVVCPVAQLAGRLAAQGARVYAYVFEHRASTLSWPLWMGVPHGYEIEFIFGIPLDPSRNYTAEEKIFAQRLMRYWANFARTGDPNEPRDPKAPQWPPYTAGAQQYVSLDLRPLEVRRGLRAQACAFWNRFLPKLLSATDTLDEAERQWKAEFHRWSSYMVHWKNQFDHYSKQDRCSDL

Compound | Potency [1] | Potency [2] | Potency [3] | Potency [4] | activity, negative = inhibition [1] | activity change, negative = inhibition [2] | activity change, negative = inhibition [3] | activity change, negative = inhibition [4]
Cc1c(C)c2c(c(C)c1O)CC[C@@](C)(CCC[C@H](C)CCC[C@H](C)CCCC(C)C)O2 | inactive | inactive | inactive | inactive |  |  |  | 
CCCCCCCCCCCCCOS(=O)(=O)O | inactive | inactive | inactive | inactive |  |  |  | 
C#CCN(C)Cc1ccccc1 | inactive | inactive | inactive | inactive |  |  |  | 
S=c1nc[nH]c2nc[nH]c12 | inactive | inactive | inactive | inactive |  |  |  | 
CCc1cccc(O)c1 | inactive | inactive | inactive | inactive |  |  |  | 
NCCCCCC(=O)O | inactive | inactive | inactive | inactive |  |  |  | 
CN(C)CCN1CCOCC1 | inactive | inactive | inactive | inactive |  |  |  | 
CCCCCCCCCOS(=O)(=O)O | inactive | inactive | inactive | inactive |  |  |  | 
CC(=O)OCCC1CCCCC1 | inactive | inactive | inactive | inactive |  |  |  | 
NC(=O)NS(=O)(=O)c1ccc(N)cc1 | inactive | inactive | inactive | inactive |  |  |  | 
O=C(O)C(=O)Nc1cccc(-c2nn[nH]n2)c1 | inactive | inactive | inactive | inactive |  |  |  | 
CN1C[C@@H]2C[C@H]1CN2c1cc2c(cc1F)c(=O)c(C(=O)O)cn2C1CC1 |  |  |  |  | 1.26% [at 23.6 µM] (inactive) | -0.543% [at 23.6 µM] (inactive) | 1.64% [at 23.8 µM] (inactive) | 0.0665% [at 23.6 µM] (inactive)
CCN(CC)C(=O)c1cccc(C)c1 | inactive | inactive | inactive | inactive |  |  |  | 
C=COCC(C)C | inactive | inactive | inactive | inactive |  |  |  | 
CC(C)=CCC/C(C)=C/C=O | inactive | inactive | inactive | inactive |  |  |  | 
N[C@@H](Cc1cc(I)c(O)c(I)c1)C(=O)O | inactive | inactive | inactive | inactive |  |  |  | 
C[C@H]1C[C@@H](O)CC(C)(C)C1 | inactive | inactive | inactive | inactive |  |  |  | 
CCN1C(=O)c2ccccc2C1Nc1ccc(OCCN2CCCCC2)cc1 (stereo not given) | inactive | inactive | inactive | inactive |  |  |  | 
O=C[C@H](O)[C@H](O)[C@H](O)CO | inactive | inactive | inactive | inactive |  |  |  | 
Cc1occc(=O)c1O | inactive | inactive | inactive | inactive |  |  |  | 

Compound | Potency [1] | Potency [2] | Potency [3] | Potency [4] | activity, negative = inhibition [1] | activity change, negative = inhibition [2] | activity change, negative = inhibition [3] | activity change, negative = inhibition [4]
OCCN1CCNCC1 | inactive | inactive | inactive | inactive |  |  |  | 
NCCNCCO | inactive | inactive | inactive | inactive |  |  |  | 
O=C1c2ccccc2C(=O)C1c1ccccc1 | inactive | inactive | inactive | inactive |  |  |  | 
c1cc(C(c2ccc(OCC3CO3)cc2)C(c2ccc(OCC3CO3)cc2)c2ccc(OCC3CO3)cc2)ccc1OCC1CO1 (stereo not given) | inactive | inactive | inactive | inactive |  |  |  | 
C(=C/c1ccccc1)/c1ccccc1 | inactive | inactive | inactive | inactive |  |  |  | 
C=COCCOCCOC=C | inactive | inactive | inactive | inactive |  |  |  | 
CC(=O)OC(C)(C)C1CC=C(C)CC1 (stereo not given) | inactive | inactive | inactive | inactive |  |  |  | 
COCCOCCOC | inactive | inactive | inactive | inactive |  |  |  | 
Oc1c(Cl)cc(Cl)c2cccnc12 | inactive | inactive | inactive | inactive |  |  |  | 
CCCCCCCCCCO[C@@H]1O[C@H](CO)[C@@H](O)[C@H](O)[C@H]1O | inactive | inactive | inactive | inactive |  |  |  | 
O=C(O)CCc1ccccc1 | inactive | inactive | inactive | inactive |  |  |  | 
Cn1c(=O)[nH]c2ncn(C)c2c1=O | inactive | inactive | inactive | inactive |  |  |  | 
O=C(c1ccccc1)c1ccc(Cl)cc1 | inactive | inactive | inactive | inactive |  |  |  | 
C/C(=C(/OCCOc1ccc(Cl)cc1)c1ccc(Cl)cc1Cl)n1ccnc1 | inactive | inactive | inactive | inactive |  |  |  | 
O=Cc1ccc(C(=O)O)cc1 | inactive | inactive | inactive | inactive |  |  |  | 
O=C1CCCc2c(O)cccc21 | inactive | inactive | inactive | inactive |  |  |  | 
O=C1c2ccccc2C(=O)c2c(O)ccc(O)c21 | inactive | inactive | inactive | inactive |  |  |  | 
C=C[C@@H](C)CCC=C(C)C | inactive | inactive | inactive | inactive |  |  |  | 
O=C(O)c1ccc2cc(O)ccc2c1 | inactive | inactive | inactive | inactive |  |  |  | 
O=C(Nc1ccc([N+](=O)[O-])cc1Cl)c1cc(Cl)ccc1O | inactive | inactive | inactive | inactive |  |  |  | 

Compound | Potency [1] | Potency [2] | Potency [3] | Potency [4] | activity, negative = inhibition [1] | activity change, negative = inhibition [2] | activity change, negative = inhibition [3] | activity change, negative = inhibition [4]
O=NN(CCCl)C(=O)NCCCl | inactive | inactive | inactive | inactive |  |  |  | 
CNC(=O)NC | inactive | inactive | inactive | inactive |  |  |  | 
CC(C)C/C=C(\C=O)c1ccccc1 | inactive | inactive | inactive | inactive |  |  |  | 
CCCC[C@H]1CN(CC2CCOCC2)C(=O)OC12CCN(C1(C)CCN(C(=O)c3c(C)ncnc3C)CC1)CC2 | inactive | inactive | inactive | inactive |  |  |  | 
CC(C)OC(=O)C(C(=O)OC(C)C)=C1SC=CS1 | inactive | inactive | inactive | inactive |  |  |  | 
CCCCOC(=O)c1ccccc1C(=O)OCC(CC)CCCC (stereo not given) | inactive | inactive | inactive | inactive |  |  |  | 
CC1=CC[C@H]2C[C@@H]1C2(C)C | inactive | 63.9 µM (active) and inactive | 32 µM (active) and inactive | inactive |  |  |  | 
c1ccsc1 | inactive | inactive | inactive | inactive |  |  |  | 
CCCCCCCCCCOc1cc2c(=O)c(C(=O)OCC)c[nH]c2cc1OCC |  |  |  |  | 1.43% [at 10.5 µM] (inactive) | 0.693% [at 10.5 µM] (inactive) | -0.416% [at 10.5 µM] (inactive) | -5.96% [at 10.5 µM] (inactive)
Nc1c[n+](N2CCOCC2)no1 | inactive | inactive | inactive | inactive |  |  |  | 
O=C1c2cccc3c2[C@H](CCC3)CN1[C@@H]1CN2CCC1CC2 | inactive | inactive | inactive | inactive |  |  |  | 
CC/C=C\C/C=C\C/C=C\CCCCCCCC(=O)OCC | inactive | inactive | inactive | inactive |  |  |  | 
CCCCCCCCCC(=O)OCC | inactive | inactive | inactive | inactive |  |  |  | 
O=C1c2ccccc2C(=O)c2c1ccc(O)c2O | inactive | inactive | inactive | inactive |  |  |  | 
CN1CCN(C)CC1 | inactive | inactive | inactive | inactive |  |  |  | 
CCOC(=O)Cn1c(=O)sc2cccc(Cl)c21 | inactive | inactive | inactive | inactive |  |  |  | 
CC1(C)[C@H]2CC[C@](C)(C2)[C@H]1O | inactive | inactive | inactive | inactive |  |  |  | 
CC[C@H]1OC(=O)[C@H](C)[C@@H](O[C@H]2C[C@@](C)(OC)[C@@H](O)[C@H](C)O2)[C@H](C)[C@@H](O[C@@H]2O[C@H](C)C[C@H](N(C)C)[C@H]2O)[C@](C)(O)C[C@@H](C)CN(C)[C@H](C)[C@@H](O)[C@]1(C)O | inactive | inactive | inactive | inactive |  |  |  | 
O=S(=O)(O)c1cccc2c(S(=O)(=O)O)cccc12 | inactive | inactive | inactive | inactive |  |  |  | 
CS(=O)(=O)OCCCCOS(C)(=O)=O | inactive | inactive | inactive | inactive |  |  |  | 
